Compound activity deposited in PubChem BioAssay by National Center for Advancing Translational Sciences (NCATS).
IL-1B inflam inh: inhibitors of inflammasome signaling (IL-1 beta secretion) | THP-1 LPS/ATP IL-1B secretion, AlphaLISA, 16 h; active compounds read low | activity change, % at 57.5 µM | 360,000 tested, 4.7% active; in the data active means activity change below about -50%; inconclusive means mostly about -30% to -49%
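THP-1 cells pretreated 1 hr with compounds (up to 57.5 uM final), then stimulated with LPS (250 ng/mL final) plus ATP (1.25 mM final); secreted IL-1B measured by AlphaLISA after 16 hr, decreased signal indicating inhibition.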
HT1080-NT tox: kills 2HG-producing HT-1080-NT fibrosarcoma cells. 360,000 tested, 1.6% active. Potency, µM (top dose mostly 46.1 µM), actives largely listed as cytotoxic. HT-1080-NT fibrosarcoma viability, CellTiter-Glo ATP luminescence, 48 h;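 further: NT is the 2HG producing partner of a matched IDH1 knockdown line; nearly all actives have a fitted effect of over 55% in size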
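Fibrosarcoma NT cells, 750 per well in 5% FBS RPMI, were exposed to compound for 48 hours. Viability: CellTiter-Glo luminescence.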
DT40 TDP1 no CPT: qHTS for Inhibitors of human tyrosyl-DNA phosphodiesterase 1 (TDP1): qHTS in cells in absence of CPT; DT40 Tdp1-/- hTDP1 cells, no CPT, ATP luminescence, 48 h; Potency, µM (top dose mostly 46.2 µM), most hits filed as inhibitors; 420,000 tested, 15% active; further: nearly all actives have a fitted effect of over 55% in size
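Growth of hTDP1-complemented DT40 Tdp1-knockout cells is measured by ATP luminescence after at least 48 hr compound exposure at 37 °C, with DMSO substituting for the 20 nM CPT used in the parallel screen.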
HT1080 IDH1KD tx: HT-1080 IDH1 knockdown cell toxicity (counter line); 360,000 tested, 2% active; Potency, µM (top dose mostly 46.1 µM), actives largely listed as cytotoxic; HT-1080 IDH1 knockdown viability, ATP luminescence, 48 h
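Knockdown cells (IDH1KD HT-1080) received compounds 2 h after plating at 750 cells/well and were kept 48 h at 37 °C in 5% FBS RPMI. A CellTiter-Glo luminescence read gave % activity for curve fitting.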
ALOX12 inh: blocks human arachidonate 12S-lipoxygenase; purified 12hLO, xylenol orange hydroperoxide absorbance; Potency, µM (doses to about 108 µM), usual class: inhibitors; 580,000 tested, 1.1% active; AID 1671190
Target sequence (P18054 whole entry, looked up): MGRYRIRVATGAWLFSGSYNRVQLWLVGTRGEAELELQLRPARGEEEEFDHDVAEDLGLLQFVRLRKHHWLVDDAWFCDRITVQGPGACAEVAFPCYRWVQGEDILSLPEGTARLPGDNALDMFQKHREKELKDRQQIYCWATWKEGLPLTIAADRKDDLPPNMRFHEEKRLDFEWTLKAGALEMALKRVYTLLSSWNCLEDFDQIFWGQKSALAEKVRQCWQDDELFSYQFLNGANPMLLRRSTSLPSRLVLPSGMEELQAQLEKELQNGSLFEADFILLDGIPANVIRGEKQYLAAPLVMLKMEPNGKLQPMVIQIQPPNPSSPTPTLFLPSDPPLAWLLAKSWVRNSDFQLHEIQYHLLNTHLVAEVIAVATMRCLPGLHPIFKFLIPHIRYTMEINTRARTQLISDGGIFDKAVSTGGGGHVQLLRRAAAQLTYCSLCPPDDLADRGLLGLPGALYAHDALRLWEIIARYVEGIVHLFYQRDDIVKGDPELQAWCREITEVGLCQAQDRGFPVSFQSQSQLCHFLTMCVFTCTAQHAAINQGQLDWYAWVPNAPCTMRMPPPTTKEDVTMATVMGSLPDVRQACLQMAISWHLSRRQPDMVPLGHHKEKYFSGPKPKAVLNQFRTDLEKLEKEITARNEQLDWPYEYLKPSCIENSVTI
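Purified human 12hLO at 150 nM in 25 mM Hepes, 0.01% Triton X-100, pH 7.0, preincubated 15 min at room temperature with compound. Reaction started with 40 uM arachidonic acid, 30 min at room temperature. Hydroperoxide measured by Fe-xylenol orange, 573/405 nm absorbance ratio.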
DT40 TDP1 CPT: DT40-hTDP1 cell growth loss with CPT; chicken DT40 Tdp1-/-;hTDP1 cells + 20 nM CPT, ATP luminescence, 48 h; Potency, µM (highest dose often 46.2 µM), actives largely listed as inhibitors; 420,000 tested, 12% active; further: nearly all actives have a fitted effect of over 55% in size
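Chicken DT40 Tdp1-/- cells stably complemented with human TDP1 were seeded at 400 cells/well in medium containing 20 nM camptothecin, exposed to pin-transferred compounds, and grown at 37 °C for at least 48 hr. Viability was read as ATP luminescence.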
A number is an active result; . = inactive; ? = inconclusive; / = no result given; [ ] = another dose, or the depositor's remark. The entries come from a sample that favours hits as a whole. Unless noted, the call rests on the fitted dose curve; in most records, active means well fitted curve in the direction sought with a large enough effect; inconclusive means small, poorly fitted or top-dose-only effect, or another doubt; inactive means no such curve, though single readings can be large; an effect the other way counts as inactive or inconclusive.

SMILES	IL-1B inflam inh	HT1080-NT tox	DT40 TDP1 no CPT	HT1080 IDH1KD tx	ALOX12 inh	DT40 TDP1 CPT
COc1cc(C2C(C(=O)c3ccc(C)o3)=C(O)C(=O)N2Cc2ccccc2)ccc1O (stereo not drawn)	.	.	?	.	?	.
Cc1cc(C)n(CC(=O)N2CCCC(N3CCN(c4cccc(C(F)(F)F)c4)CC3)C2)n1 (stereo not drawn)	.	.	?	.	.	?
Cc1cc(N2C(=O)C(O)=C(C(=O)c3ccc(C)o3)C2c2cccc(Oc3ccccc3)c2)no1 (stereo not drawn)	.	.	23µM	.	?	?
Cc1ccc(NS(=O)(=O)c2cc(-c3cnc(C4CC4)o3)ccc2C)cc1Cl	/	/	5.2µM	/	?	7.3µM
CCOc1ccc(N(CC(=O)Nc2ccc(C)cc2)S(=O)(=O)c2c(C)noc2C)cc1	.	.	.	.	.	?
NC(=O)COc1ccc(Cl)cc1CN1CCCC(CO)(CC2CC2)C1 (stereo not drawn)	/	/	/	/	.	/
CCn1c(=O)c2sccc2n2c(CCCC(=O)N3CCN(c4cc(C)ccc4C)CC3)nnc12	/	/	6.5µM	/	.	6.5µM
O=C(CCS(=O)(=O)Cc1ccc(Cl)cc1)NCCCN1CCN(c2ccccc2F)CC1	?	?	?	?	.	11µM
Cc1cc(Cl)ccc1OCC(=O)NCCC(=O)O	.	.	?	.[9.24 µM]	.	.
Cc1c(C(=O)c2no[n+]([O-])c2C(=O)c2cnn(C)c2C)cnn1C	.	?	3.7µM	?	.	2.6µM
Cc1cc(NC(c2cccnc2)c2ccc3cccnc3c2O)no1 (stereo not drawn)	.	?	3.7µM	?	.	3.3µM
FC(F)(F)c1ccc(CN2CCn3c(nnc3-c3ccncc3)C2)cc1	/	/	/	/	.[6.33 µM]	/
CCN1CCN(C(C(=O)O)c2c[nH]c3cc(NC(=O)CCC(=O)O)ccc23)CC1 (stereo not drawn)	/	/	/	/	.	/
CCc1nccc(-c2c(-c3ccccc3)ncn2CC(O)c2ccccc2)n1 (stereo not drawn)	/	/	/	/	.	/
Cc1ccc(S(=O)(=O)N(CC(=O)NCCSCc2ccco2)c2cc(C)ccc2C)cc1	.	.	?	.	40µM	16µM
Cc1[nH]nc(CCC(=O)N2CCC3(CCC(=O)N(CC4CC4)C3)CC2)c1C	/	/	/	/	.	/
COc1ccc(/C=C/CN2CCN(Cc3ccccc3)C(CCO)C2)cc1 (stereo not drawn)	.	.	.	.	.	.
O=C(CCc1c[nH]c2ccccc12)N1CCCC1c1ccccc1 (stereo not drawn)	/	/	/	/	.	/
COc1cccc(NS(=O)(=O)c2ccc3c(c2)CCN3C(C)=O)c1	.	.	7.3µM	.	.	7.3µM
Cc1ccc(C(=O)Nc2ccccc2-c2ccccc2)cc1S(=O)(=O)Nc1cccc(C)c1C	?	?	21µM	?	.	?
Cn1c(=O)n(-c2ccc(C(C)(C)C#N)cc2)c2c3cc(-c4cnc5ccccc5c4)ccc3ncc21	/	/	0.05µM	/	.	0.25µM
CCCCCN(C(=O)CCC(=O)OCC(=O)c1c(C)cc(C)cc1C)c1c(N)n(CCCC)c(=O)[nH]c1=O	-77	.	?	.	?	?
CC1CCC(C(C)C)C(OC(=O)Cn2c(-c3ccc(Cl)cc3)[n+](C)c3ccccc32)C1 (stereo not drawn)	-91	5.8µM	2.1µM	5.8µM	.	2.3µM
COc1ccc(CCNC(=O)C(=O)NCC2CCCN2S(=O)(=O)c2ccccc2)cc1 (stereo not drawn)	.	?	18µM	.	.	21µM
CCc1ccc(CN(Cc2cn[nH]c2-c2ccc(OC)cc2)C(=O)Nc2ccc(Br)cc2)cc1	/	/	18.4µM	/	.	23.1µM
SMILES	IL-1B inflam inh	HT1080-NT tox	DT40 TDP1 no CPT	HT1080 IDH1KD tx	ALOX12 inh	DT40 TDP1 CPT
CCOC(=O)C1=C(COc2ccccc2)NC(=O)NC1c1ccc(Br)cc1 (stereo not drawn)	?	.	16µM	.	.	18µM
COc1ccc(NS(=O)(=O)c2cc(C(=O)N3CCc4sccc4C3)ccc2Cl)cc1	/	/	/	/	.	/
COc1ccc(CNC(=O)CCCc2nnc3n(CCC(C)C)c(=O)c4sccc4n23)cc1	/	/	18µM	/	.	18µM
CC(=O)Nc1ccc(NC(=S)Nc2ccc(Br)cc2)cc1	.	.	.	.	.	.
COc1ccc2[nH]cc(CCNc3ncncc3-c3ccc(N(C)C)cc3)c2c1	/	/	?	/	.	?
COc1ccccc1CCC(=O)Nc1cc(S(=O)(=O)N2CCOCC2)ccc1N1CCCC1	.	.	29.1µM	.	.	?
COC(=O)c1[nH]c2ccc(F)cc2c1NC(=O)CCN1CCCC(C)(C)C1	/	/	/	/	.	/
CS(=O)(=O)Nc1cccc(-c2ccc3ncnc(NC4CC4)c3c2)c1	/	/	6.51µM	/	?	8.2µM
NC(=O)c1ccsc1NC(=O)COC(=O)COc1ccccc1[N+](=O)[O-]	.	.[9.24 µM]	.	.	.	.
CCn1c(CNC(=O)COc2ccc(C(C)C)cc2)nnc1SCC(=O)Nc1ccc(F)cc1	?	?	.	?	.	.
Cc1ccc(CN2CCCOCCNC(=O)CC2)s1	/	/	/	/	.	/
CC(C)CC1C(=O)N(Cc2cn(CCC3OCCCO3)nn2)CCS(=O)(=O)N1Cc1ccc(-c2cccc(CO)c2)cc1 (stereo not drawn)	.	.	?	.	?	.
Cc1ccc(S(=O)(=O)N2CCN(CC(=O)NC(C)(C)C)CC2)cc1C	/	/	/	/	.	/
C=CC1CN(C(=O)OCC(Cl)(Cl)Cl)C2CC3c4ccc(OC)cc4NC3C3CC1C2CO3 (stereo not drawn)	.	.	18µM	.	/	?
O=c1[nH]nc(Cc2ncc(C(F)(F)F)cc2Cl)c2ccccc12	.	.	16.4µM	.	.	?
COc1cc(-c2nc3c4c5c(sc4ncn3n2)COC(C)(C)C5)ccc1O	/	/	/	/	.	/
Cc1cccc(C)c1NC(=O)COC(=O)c1c2c(nc3ccccc13)/C(=C\c1ccc3c(c1)OCO3)CCC2	.	.	18.4µM	.	.	?
COc1ccc(C(CNC(=O)CSc2ccccc2C)N(C)C)cc1 (stereo not drawn)	.	.	?	.	.	.
Cc1ccc(S(=O)(=O)N2CCCc3cc(NS(=O)(=O)c4cccc(Cl)c4)ccc32)cc1	/	/	20.6µM	/	.	20.6µM
O=C(COc1ccccc1)Nc1cccc2cccnc12	/	/	/	/	.	/
O=C(CN1CCCc2ccccc21)Nc1cc(S(=O)(=O)N2CCCC2)ccc1Cl	.	.	?	.	.	18µM
Cc1cc(C)c(NS(=O)(=O)c2cc(-c3cnc(C4CC4)o3)ccc2C)c(C)c1	/	/	?	/	.	.
C[C@H](CO)N1C[C@H](C)[C@@H](CN(C)Cc2ccccc2)Oc2ccc(NC(=O)CCCCCC(=O)Nc3ccccc3N)cc2C1=O	.	.	?	.	.	?
CC1=C(C(=O)Nc2ccccc2)C(c2ccc(Br)cc2)N2C(=O)CSC2=N1 (stereo not drawn)	/	/	/	/	.	/
CC(C)n1c(O)c(/C=C2\C=NN=C2c2ccccc2)sc1=S	/	21µM	?	21µM	.	?
SMILES	IL-1B inflam inh	HT1080-NT tox	DT40 TDP1 no CPT	HT1080 IDH1KD tx	ALOX12 inh	DT40 TDP1 CPT
CCN(CC)C(=O)[C@H]1C[C@H](CC(=O)NCc2ccc(OC)c(OC)c2)C(=O)N2CCc3c([nH]c4cc(CCC(=O)N(C)C)ccc34)[C@]12C	.	.	.	.	.	.
O=C(NCC(=O)N1CCCCC1)c1sc2ccccc2c1Cl	?	.	.	.	.	.
CCOc1ccc(NC(=O)c2ccccc2NS(=O)(=O)c2ccc(F)cc2)c([N+](=O)[O-])c1	?	.	?	.	?	23µM
Cc1cc(C)cc(N(CC(=O)NCc2ccccc2Cl)S(=O)(=O)c2c(C)noc2C)c1	/	/	23µM	/	.	?
N#CC(C#N)=C1c2cc(S(N)(=O)=O)ccc2-c2ccc(S(N)(=O)=O)cc21	.	.	21µM	.	.	16µM
Nc1sc(-c2ccccc2)cc1-c1n[nH]c(=S)n1C1CCCCC1	.	3.66µM	2.59µM	1.46µM	.	16.4µM
